In assay [1] the target is Guanine nucleotide-binding protein G(i) subunit alpha-1 (Homo sapiens) (UniProt P63096). The assay is described as follows: qHTS Assay for Inhibitors of RGS12 GoLoco Motif Activity (Green Fluorophore) (AID 879).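 Also: 0% = labeled peptide with Gαi1 and full inhibition = labeled peptide alone without protein; negative values mean loss of peptide binding seen as reduced polarization.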 In short, it runs like this:
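A drop in FITC polarization marked displacement of the FITC-tagged RGS12 GoLoco peptide (10 nM) from Gαi1 (50 nM). Compounds were incubated 10 min at room temperature in Tris pH 7.5 buffer containing 150 mM NaCl, 0.1 mM GDP and 0.05% NP40; unlabeled peptide titration served as control.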
Background: Quantitative high-throughput screening tests each substance at several concentrations.

The target of assay [2] is Cytochrome P450 3A4 (Homo sapiens) (UniProt P08684). The assay is described as follows: qHTS Assay for Activators of Cytochrome P450 3A4 (AID 885). Also: nearly all actives have a fitted effect of over 65% in size. In short, it runs like this: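 Using 20nM recombinant human CYP3A4 in potassium phosphate (200mM), substrate Luciferin-PPXE at 25uM, luminescent luciferin detection followed a 60-min RT NADPH reaction; data scaled to 57 uM ketoconazole.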
Cytochrome P450 3A4 (Homo sapiens), sequence (P08684 whole entry, looked up): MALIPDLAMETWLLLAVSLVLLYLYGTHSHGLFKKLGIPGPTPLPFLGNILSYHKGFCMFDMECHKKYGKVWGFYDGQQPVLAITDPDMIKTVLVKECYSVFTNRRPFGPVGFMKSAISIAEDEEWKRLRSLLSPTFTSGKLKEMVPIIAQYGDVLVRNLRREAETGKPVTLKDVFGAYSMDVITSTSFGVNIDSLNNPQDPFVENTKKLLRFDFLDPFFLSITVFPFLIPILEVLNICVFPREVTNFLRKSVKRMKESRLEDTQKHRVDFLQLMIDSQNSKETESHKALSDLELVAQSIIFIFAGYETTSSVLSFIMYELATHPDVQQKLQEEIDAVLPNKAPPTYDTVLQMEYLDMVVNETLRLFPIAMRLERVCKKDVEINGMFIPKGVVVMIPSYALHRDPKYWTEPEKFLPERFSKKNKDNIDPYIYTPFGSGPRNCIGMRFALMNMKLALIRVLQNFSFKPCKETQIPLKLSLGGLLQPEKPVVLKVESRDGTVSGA

Assay [3] in a line: qHTS Assay for Identification of Small Molecule Agonists for Thrombopoietin (TPO) Signaling Pathway (AID 917). Also: % is scaled to controls: 0 for no effect and ±100 for the full control effect. A digest of the protocol: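 Human TPO receptor–transfected Ba/F3 cells (murine, IL-3-dependent) in IL-3-deficient medium; compounds plus TPO at EC50, 26 pM final; 24 hrs, 37 C; GpIIb-luciferase luminescence after 10 min RT detection.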
Assay [4] concerns the target Muscarinic acetylcholine receptor M1 (Rattus norvegicus) (UniProt P08482). The assay is described as follows: qHTS Assay for Antagonists of Acetylcholine Muscarinic M1 Receptor: Kinetic Measurement of Intracellular Calcium Response (AID 943).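 Also: Fluo-4 calcium signal as peak divided by basal fluorescence over 4 min; series mostly up to about 35 µM; nearly all actives have a fitted effect of over 75% in size.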 In short, it runs like this:
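Antagonism measured as reduction of carbachol-evoked (EC80, 100 nM final) calcium flux in rat M1-CHO cells after 10 min compound exposure. Fluo-4 signal read kinetically; ratio of maximal to basal fluorescence.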

Assay [5] has the same target. As to the kind of experiment: qHTS Assay for Antagonists of Acetylcholine Muscarinic M1 Receptor: Measurement of IP-One Response (AID 944). Also: nearly all actives have a fitted effect of over 75% in size. A digest of the protocol: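 IP1 accumulation measured via TR-FRET between d2-IP1 and Eu-cryptate anti-IP1 antibody after carbachol (200 nM, EC80) stimulation for 30 min; rat M1-transfected CHO cells received compound 10 min before agonist.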

For assay [6], the target named is Pyruvate kinase (Leishmania mexicana) (UniProt Q27686). As to the kind of experiment: qHTS Validation Assay for Inhibitors of Leishmania Mexicana Pyruvate Kinase (AID 945).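 Also: 0% = DMSO only neutral control wells.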 In short, it runs like this:
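Pyruvate kinase activity of E451W LmPYK (0.2 nM) was followed as ATP output after 1 h at room temperature with 0.5 mM PEP and 0.1 mM ADP, detected by PKLight luminescence.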

Assay [7] deals with Cytochrome P450 3A4 (Homo sapiens) (UniProt P08684). As to the kind of experiment: qHTS Assay for Inhibitors and Substrates of Cytochrome P450 3A4 (AID 884). Also: series mostly up to about 57 µM; % is scaled to controls: 0 for no effect and ±100 for the full control effect; nearly all actives have a fitted effect of over 50% in size. A digest of the protocol:
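Luminescent readout of luciferin produced by CYP3A4 (20 nM) dealkylation of Luciferin-PPXE, 25 uM (its KM). NADPH-driven reaction ran 60 min at RT after 10 min compound preincubation; data scaled to 57 uM ketoconazole as 100% inhibition.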

Assay [8] concerns the target Cytochrome P450 2D6 (Homo sapiens) (UniProt P10635). As to the kind of experiment: qHTS Assay for Inhibitors and Substrates of Cytochrome P450 2D6 (AID 891).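 Also: luciferin methyl ether substrate demethylated by CYP2D6 with NADPH regeneration; % is scaled to controls: 0 for no effect and ±100 for the full control effect; nearly all actives have a fitted effect of over 60% in size.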 In short, it runs like this: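 Luminescent read-out of luciferin formed by 5 nM human CYP2D6 demethylating 30 uM Luciferin-ME EGE (Km level) over 60 min at room temperature after NADPH regeneration addition. Data normalized to full inhibition by 1.43 uM quinidine.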

Assay [9] is described as follows: Cellular Toxicity (caspase-3) H-4-II-E (AID 663).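 Also: 0% = DMSO basal and 100% = 100 µM tamoxifen.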 A digest of the protocol:
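Caspase 3/7 activation measured in H-4-II-E cells in complete culture medium after 16 hr treatment at 37 °C, using luciferase-coupled substrate readout; AC50 values come from Hill-equation fits of normalized concentration-response data.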

The nature of assay [10]: Cellular Toxicity (caspase-3) Hek293 (AID 664).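 Also: cells exposed to compound for 16 h at 37 °C before readout.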 In short, it runs like this:
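Concentration-response qHTS: caspase 3/7 activation measured by luminescent aminoluciferin substrate cleavage after 16 h compound exposure of Hek 293 cells. AC50 from Hill equation, with DMSO as basal and 100 uM tamoxifen as 100%.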

Assay [11] in a line: Cellular Toxicity (caspase-3) N2a (AID 665).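 Also: compound exposure lasted 16 h at 37 °C before readout.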 A digest of the protocol:
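Caspase-3/7 activation measured as luminescence from Caspase-Glo reagent (1 h, room temperature) after 16 h compound exposure of mouse N2a cells. AC50 values from Hill-equation concentration-response, scaled between DMSO and 10 uM staurosporine.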

Assay [12] can be described thus: Cellular Toxicity (caspase-3) NIH 3T3 (AID 666).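 Also: 0% = DMSO basal and 100% = 100 µM tamoxifen stimulation.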 A digest of the protocol:
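Caspase-Glo 3/7 luminescence reported caspase activation in 1000 NIH 3T3 cells/well after 16 h compound exposure at 37 C. DMSO set basal and 100 uM tamoxifen set 100% stimulation; concentration-response modeled with the Hill equation for AC50.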

Assay [13] is described as follows: Cellular Toxicity (caspase-3) Renal Proximal Tubule (AID 667).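 Also: cells exposed to compound for 16 hours at 37 °C before detection; 0% = DMSO basal and 100% = 10 µM staurosporine.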 In short, it runs like this: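 Caspase-Glo 3/7 read-out, rat primary kidney proximal tubule cells. Compound exposure 16 h, 37 °C; detection after 1 h at RT. Activity scaled to DMSO and 10 uM staurosporine.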
A short description of assay [14]: Cell Viability - LYMP2-001 (AID 921).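 Also: series mostly up to about 92 µM; cells exposed to compound for 24 h at 37 °C; 0% = DMSO only and full inhibition = tetraoctylammonium bromide control wells; nearly all actives have a fitted effect of over 70% in size.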 A digest of the protocol: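 A lymphoblastoid cell line of human origin was treated with library compounds across a concentration series for 24 hours, and viable cell number was estimated from ATP-driven luciferase light output. Hill modeling gave AC50.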
The nature of assay [15]: MultiTox-Fluor Cytotoxicity Assay - LYMP1-001 - Dead Cells (AID 946).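 Also: 0% = DMSO and 100% = tetraoctylammonium bromide.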 A digest of the protocol:
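In this qHTS, 15 uM tetraoctylammonium bromide defined 100% and DMSO defined basal activity. Lymphoblastoid cells (LYMP1-001, 2500 per well) received compound for 16 hr at 37 C before a fluorogenic dead-cell substrate readout at 485/520 nm.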

Assay [16] concerns the target Cytochrome P450 2C9 (Homo sapiens) (UniProt P11712). As to the kind of experiment: qHTS Assay for Inhibitors and Substrates of Cytochrome P450 2C9 (AID 883). Also: nearly all actives have a fitted effect of over 60% in size. Also: potency is read from the fitted curve at half-maximal effect. As to activity change, negative = inhibition: % is scaled to controls: 0 for no effect and ±100 for the full control effect. A digest of the protocol:
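Human CYP2C9 (10nM) hydroxylated Luciferin-H (100uM, at its KM) to luciferin in 25mM KPO4. Compound was preincubated 10 min at 37C, then NADPH regeneration started a 60 min reaction at 37C. Luminescence was read after detection reagent, normalized to 57uM sulphaphenazole.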

The target in assay [17] is Cytochrome P450 2C19 (Homo sapiens) (UniProt P33261). The assay is described as follows: qHTS Assay for Inhibitors and Substrates of Cytochrome P450 2C19 (AID 899). Also: % is scaled to controls: 0 for no effect and ±100 for the full control effect; nearly all actives have a fitted effect of over 60% in size. A digest of the protocol: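 Human CYP2C19 (5nM) with Luciferin-H EGE at 10uM (its KM) in 50mM KPO4 was preincubated with compound for 10 min at 37C. NADPH regeneration started a 60 min 37C reaction. Luciferin was read by luminescence, normalized to 57uM ketoconazole.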
Cytochrome P450 2C19 (Homo sapiens), sequence (P33261 whole entry, looked up): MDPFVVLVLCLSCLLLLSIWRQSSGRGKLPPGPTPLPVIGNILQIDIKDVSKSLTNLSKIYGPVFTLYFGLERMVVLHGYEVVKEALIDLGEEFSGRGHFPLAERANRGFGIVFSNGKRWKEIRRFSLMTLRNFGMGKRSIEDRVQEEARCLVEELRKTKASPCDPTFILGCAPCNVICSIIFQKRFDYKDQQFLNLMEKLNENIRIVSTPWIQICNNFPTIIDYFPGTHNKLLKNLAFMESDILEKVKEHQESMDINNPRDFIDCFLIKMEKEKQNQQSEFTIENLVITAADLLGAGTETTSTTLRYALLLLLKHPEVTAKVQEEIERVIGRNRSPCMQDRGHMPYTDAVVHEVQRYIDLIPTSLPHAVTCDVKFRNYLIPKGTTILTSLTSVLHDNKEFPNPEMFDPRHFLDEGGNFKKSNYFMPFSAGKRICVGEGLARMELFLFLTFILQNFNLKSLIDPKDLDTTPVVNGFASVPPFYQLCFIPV

Assay [18] is described as follows: Confirmation and Secondary Assay for Modulators of Hemoglobin Beta Chain Splicing at IVS2 654 locus (AID 910).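 Also: per-well total GFP intensity by laser scanning cytometry after 2-day treatment; % of control where 0% means no effect.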 A digest of the protocol: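 HeLa cells stably carrying EGFP interrupted by mutant beta-globin IVS2-654 intron (CMV-driven) were treated with compound for 2 days at 37C; corrected splicing was scored as total peak GFP intensity per well (488 nm excitation, 500-520 nm emission).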

The nature of assay [19]: Confirmation and Secondary Assay for Modulators of Hemoglobin Beta Chain Splicing at IVS2 705 locus (AID 930).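 Also: HeLa cells stably expressing the EGFP-705 splicing reporter; series mostly up to about 46 µM; % of control where 0% means no effect.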 In short, it runs like this: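 Assay measures total GFP intensity per well in HeLa EGFP-705 cells after 2 days with compound; mis-splicing normally truncates EGFP, so fluorescence indicates corrected splicing.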
A short description of assay [20]: qHTS Assay for Identification of Small Molecule Antagonists for NFkB Signaling Pathway (AID 895; active = well fitted inhibition curve with a large enough effect in the signal ratio, with a control signal flat, not every such curve was filed as active; the % refers to the signal ratio; also: % is scaled to controls: 0 for no effect and ±100 for the full control effect). In short, it runs like this: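 NFkB-bla ME-180 cervical carcinoma cells with beta-lactamase reporter under NFkB response element; compounds added, then TNF alpha at 10 pM final (EC50), 5 h at 37 C. LiveBLAzer substrate 2 h, room temperature; emission 460/530 nm at 405 nm excitation.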

Data on 15 molecules can be found in PubChem BioAssay (NCATS).

The structures appear in SMILES notation. A number with no mark means an inactive call. Records with an inconclusive call do not appear. The source made the active and inactive calls. Unless noted, calls follow the shape of the dose curve; as a rule, active = well fitted curve in the direction sought with a large enough effect; inconclusive = small, poorly fitted or top-dose-only effect, or another doubt; inactive = no such curve, though single readings can be large; an effect the other way counts as inactive or inconclusive.

Pyruvate kinase (Leishmania mexicana), sequence (Q27686 2-499 E452W): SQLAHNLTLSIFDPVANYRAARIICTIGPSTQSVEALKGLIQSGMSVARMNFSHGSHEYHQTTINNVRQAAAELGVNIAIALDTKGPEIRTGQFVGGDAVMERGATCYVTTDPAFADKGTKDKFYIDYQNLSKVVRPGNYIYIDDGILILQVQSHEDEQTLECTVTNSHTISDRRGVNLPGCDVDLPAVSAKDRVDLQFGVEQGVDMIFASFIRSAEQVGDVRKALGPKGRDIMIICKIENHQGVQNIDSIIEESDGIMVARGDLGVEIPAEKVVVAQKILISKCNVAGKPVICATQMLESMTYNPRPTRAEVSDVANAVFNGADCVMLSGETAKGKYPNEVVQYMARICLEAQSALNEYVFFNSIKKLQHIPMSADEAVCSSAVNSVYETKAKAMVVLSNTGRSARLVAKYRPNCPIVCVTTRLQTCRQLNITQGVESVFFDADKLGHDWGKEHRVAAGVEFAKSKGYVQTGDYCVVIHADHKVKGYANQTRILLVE
Muscarinic acetylcholine receptor M1 (Rattus norvegicus), sequence (P08482 whole entry, looked up): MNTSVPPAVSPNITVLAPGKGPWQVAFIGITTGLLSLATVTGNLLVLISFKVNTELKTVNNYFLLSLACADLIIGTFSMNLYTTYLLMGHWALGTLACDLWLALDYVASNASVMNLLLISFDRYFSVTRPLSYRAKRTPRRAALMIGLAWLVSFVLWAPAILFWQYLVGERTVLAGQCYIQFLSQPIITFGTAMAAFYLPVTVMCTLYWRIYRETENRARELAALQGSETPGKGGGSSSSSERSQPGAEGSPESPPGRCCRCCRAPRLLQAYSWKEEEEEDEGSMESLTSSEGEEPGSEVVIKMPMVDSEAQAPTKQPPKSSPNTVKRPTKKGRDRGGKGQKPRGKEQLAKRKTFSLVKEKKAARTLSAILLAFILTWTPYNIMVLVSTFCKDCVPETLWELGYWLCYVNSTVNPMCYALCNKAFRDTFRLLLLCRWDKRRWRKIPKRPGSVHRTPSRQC
Cytochrome P450 2C9 (Homo sapiens), sequence (P11712 whole entry, looked up): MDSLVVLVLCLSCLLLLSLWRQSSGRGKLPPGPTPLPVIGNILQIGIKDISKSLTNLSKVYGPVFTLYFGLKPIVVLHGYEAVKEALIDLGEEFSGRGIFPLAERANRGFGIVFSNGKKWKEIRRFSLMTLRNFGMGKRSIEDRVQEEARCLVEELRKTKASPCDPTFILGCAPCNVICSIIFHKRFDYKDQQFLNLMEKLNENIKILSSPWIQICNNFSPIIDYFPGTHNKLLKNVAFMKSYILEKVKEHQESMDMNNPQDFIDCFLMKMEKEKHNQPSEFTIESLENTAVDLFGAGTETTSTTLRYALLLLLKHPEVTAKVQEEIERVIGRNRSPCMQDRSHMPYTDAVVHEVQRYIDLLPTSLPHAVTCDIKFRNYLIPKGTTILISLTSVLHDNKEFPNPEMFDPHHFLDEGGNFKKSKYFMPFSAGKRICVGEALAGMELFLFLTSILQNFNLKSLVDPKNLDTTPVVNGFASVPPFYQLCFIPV
Cytochrome P450 2D6 (Homo sapiens), sequence (P10635 whole entry, looked up): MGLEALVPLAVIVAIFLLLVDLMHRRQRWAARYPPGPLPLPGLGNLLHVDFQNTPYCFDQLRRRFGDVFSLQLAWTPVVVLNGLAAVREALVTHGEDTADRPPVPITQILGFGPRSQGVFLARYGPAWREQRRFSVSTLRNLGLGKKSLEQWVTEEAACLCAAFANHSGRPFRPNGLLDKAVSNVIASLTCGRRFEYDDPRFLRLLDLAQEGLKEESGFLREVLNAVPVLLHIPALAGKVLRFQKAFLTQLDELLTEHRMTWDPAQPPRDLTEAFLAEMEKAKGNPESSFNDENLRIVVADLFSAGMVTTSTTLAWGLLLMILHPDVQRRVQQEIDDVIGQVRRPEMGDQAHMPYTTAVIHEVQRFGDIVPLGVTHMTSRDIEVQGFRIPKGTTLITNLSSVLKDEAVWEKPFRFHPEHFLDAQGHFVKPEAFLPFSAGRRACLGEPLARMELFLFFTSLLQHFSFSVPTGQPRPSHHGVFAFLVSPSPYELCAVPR
Guanine nucleotide-binding protein G(i) subunit alpha-1 (Homo sapiens), sequence (P63096 whole entry, looked up): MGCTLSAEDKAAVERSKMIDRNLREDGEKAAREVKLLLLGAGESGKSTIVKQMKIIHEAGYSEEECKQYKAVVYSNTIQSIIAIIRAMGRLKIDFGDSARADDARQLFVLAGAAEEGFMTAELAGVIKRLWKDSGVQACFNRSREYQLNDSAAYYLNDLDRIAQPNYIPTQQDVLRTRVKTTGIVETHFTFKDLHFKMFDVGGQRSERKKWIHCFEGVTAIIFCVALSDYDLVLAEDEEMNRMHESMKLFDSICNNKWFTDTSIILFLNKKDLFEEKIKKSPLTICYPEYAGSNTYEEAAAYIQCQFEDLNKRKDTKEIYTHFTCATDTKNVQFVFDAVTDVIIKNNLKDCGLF

For `Cc1ccc(OC[C@H](O)[C@H](C)NC(C)C)c2c1CCC2`, the molecule was called inactive in assay [1], in assay [2], in [3], in assay [4], in [5] and in [6].
Regarding `COc1ccc2[nH]c(=O)c3c(c2c1)OC(C)(C)C=C3`, the call in [7] and in [8] was inactive.
On to `COC(C)=O`, for which the result in assay [9], in assay [10], in assay [11], in assay [12], in assay [13] and in [7] was inactive. Besides, the molecule was called inactive in [14] and in assay [15].
Take `COC1=CC(=O)C[C@@H](C)[C@@]12Oc1c(Cl)c(OC)cc(OC)c1C2=O`: the Potency result in [16] was “inactive”. For the same molecule, the molecule was called inactive in assay [8] and in assay [17].
As for `C=Cc1ccccc1`, the molecule was classed as inactive in assay [9], in assay [10], in [11], in assay [12], in assay [13] and in assay [7]. The molecule was classed as inactive in assay [14] and in assay [15].
On to `CN(C)Cc1ccccc1`, for which the molecule was classed as inactive in assay [9], in assay [10], in [11], in assay [12], in [13] and in assay [7]. The molecule was classed as inactive in [14] and in [15].
For `O=C(O)CC(O)(CC(=O)O)C(=O)O`, the molecule was called inactive in [9], in assay [10], in assay [11], in assay [12], in [13] and in assay [7]. The molecule was classed as inactive in [18], in assay [14], in [19] and in assay [15].
`CN(C)CCCn1cc(C2=C(c3c[nH]c4ccccc34)C(=O)NC2=O)c2ccccc21`: in assay [2], the outcome was inactive.
In the case of `CC(=O)C1=C(O)C=C2Oc3c(C(C)=O)c(O)c(C)c(O)c3[C@]2(C)C1=O`, in [16], the Potency is 6.3 nM (active). Moreover, the call in [2] and in [8] was inactive.
As for `CCCCCCCCCC(=O)O`, the call in assay [9], in [10], in assay [11], in assay [12], in assay [13] and in assay [7] was inactive. The molecule was classed as inactive in assay [14] and in assay [15].
Turning to `O=C(O)c1cc2ccccc2c(Cc2c(O)c(C(=O)O)cc3ccccc23)c1O`, the figures for the activity change, negative = inhibition in assay [16] and in assay [8] were -15.3% [at 11.4 µM] and 6.29% [at 11.4 µM], respectively. Further, in assay [17], the activity, negative = inhibition is 1.36% [at 11.4 µM].
In the case of `CCCCCCCCCCCCCCCC(=O)OC/C=C(C)/C=C/C=C(C)/C=C/C1=C(C)CCCC1(C)C`, the call in [7], in [18] and in assay [19] was inactive.
Consider `NCCCC(=O)O`, for which the call in assay [1], in assay [7], in assay [8], in assay [20], in assay [17] and in assay [18] was inactive. The result in assay [3], in assay [19], in assay [4], in assay [5] and in assay [6] was inactive. Also, the Potency entry in assay [16] was “inactive”.
As to `C1CNCCN1`, the result in [7], in [18] and in assay [19] was inactive.
For `CN[C@H]1CC[C@@H](c2ccc(Cl)c(Cl)c2)c2ccccc21`, the call in assay [2] and in [6] was inactive.
